Compound activity as filed in PubChem.
The list is not random: actives were taken first. Their share in the collection is about 6.8%.
Cy5 interf NS3h – Cy5 fluorescence interference, HCV helicase counter-screen. fluorescence interference ratio at 100 µM. AID 720488. actives 6% (n = 16,000). Cy5-dT15 DNA with NS3h; actives lie on both sides; signal over control mean, under 1 quenches;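 active = compound fluorescence over control fluorescence at most 0.8, a quencher, or at least a set upper limit, an enhancer; inactive = ratio between 0.8 and the set upper limit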
HCV NS3h FP – blocks HCV NS3 helicase binding to DNA | inhibition, % at 100 µM | NS3h Cy5-dT15 DNA binding, fluorescence polarization | actives 1.6% (n = 16,000);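 active = inhibition above the average over every tested compound plus 3 SD, cut at about 40% in these data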
* hit, by the source's call.

For C/C(=N\N=C1/c2ccccc2C(=O)C1C(=O)C(c1ccccc1)c1ccccc1)c1cccs1 (stereo unspecified) the results were Cy5 interf NS3h 0.68* and HCV NS3h FP 4.
CCCCOc1ccc(NC(=O)CCSc2nccn2C)cc1 was read as Cy5 interf NS3h 0.69* and HCV NS3h FP 14.
For CN(C1=NC(=O)/C(=C\c2ccc(Cl)cc2)S1)c1ccc(O)cc1 the results were Cy5 interf NS3h 0.98 and HCV NS3h FP 8.
`COc1ccc(S(=O)(=O)N(CC(=O)Nc2ccc(Cl)cc2Cl)c2ccc(C)cc2)cc1OC` gave Cy5 interf NS3h 1 and HCV NS3h FP 11.
Screening Cc1c(Cl)c(C(F)(F)F)nn1CC(=O)Nc1ccccc1C(F)(F)F returned Cy5 interf NS3h 1 and HCV NS3h FP 2.
For CCOC(=O)COc1cc(C)c(Cl)cc1[N+](=O)[O-] the results were Cy5 interf NS3h 0.99 and HCV NS3h FP 7.
`CCOc1ccc(N2C(=O)/C(=C/c3ccc(N(CC)CC)o3)C(=O)NC2=S)cc1` gave Cy5 interf NS3h 1.1 and HCV NS3h FP 10.
For O=C(/C=C/c1ccco1)NCc1ccc2c(c1)OCO2 the results were Cy5 interf NS3h 0.94 and HCV NS3h FP 3.
`O=c1[nH]c(/C=C\c2ccccc2Cl)c([N+](=O)[O-])c(=O)[nH]1` gave Cy5 interf NS3h 0.9 and HCV NS3h FP -9.
`COc1cc(/C=C2\C(=O)NC(=O)N(c3ccc(Cl)cc3)C2=O)cc(I)c1OC` gave Cy5 interf NS3h 1.1 and HCV NS3h FP 10.
`COc1ccc(/C=C2/SC(=S)N(CCCC(=O)OCCN(C)C)C2=O)cc1` gave Cy5 interf NS3h 0.8* and HCV NS3h FP 4.
For Cc1ccc(O)c(NC(=O)c2cnn3c(C(F)(F)F)cc(-c4ccco4)nc23)c1 the results were Cy5 interf NS3h 0.58* and HCV NS3h FP 1.
Screening COc1ccc(Cl)cc1NC(=O)C1=C(C)NC(=O)NC1c1ccccc1F (stereo unspecified) returned Cy5 interf NS3h 1.1 and HCV NS3h FP -1.
`CCN(CC)c1ccc(/C=N\N2C(=O)c3ccccc3C2=O)cc1` gave Cy5 interf NS3h 1.2* and HCV NS3h FP 7.
For COc1cc(C(=O)Oc2ccc3c(C)cc(=O)oc3c2C(C)=O)cc(OC)c1OC the results were Cy5 interf NS3h 1.2 and HCV NS3h FP 12.
`O=C(c1ccccc1)C(Sc1ccc(Br)cc1)C(=O)c1ccccc1` gave Cy5 interf NS3h 1 and HCV NS3h FP 8.
For Cc1ccc(S(=O)(=O)N2CCN(C3CC4CCC3C4)CC2)cc1 (stereo unspecified) the results were Cy5 interf NS3h 0.93 and HCV NS3h FP -20.
For O=C(CSc1nc2ccccc2s1)Nc1nc2ccccc2s1 the results were Cy5 interf NS3h 0.97 and HCV NS3h FP 8.
`Cc1ccc(CN2CCN(/N=C\c3ccc(Br)s3)CC2)cc1` gave Cy5 interf NS3h 0.96 and HCV NS3h FP 2.
`CCOC(=O)c1c(-c2ccc(C)cc2)csc1NC(=O)c1ccccc1F` gave Cy5 interf NS3h 1.1 and HCV NS3h FP 7.
For COC(=O)c1ccccc1NC(=O)c1ccc(Cl)c([N+](=O)[O-])c1 the results were Cy5 interf NS3h 0.98 and HCV NS3h FP -12.
For NS(=O)(=O)c1ccc(CNC(=O)c2ccccc2Cl)cc1 the results were Cy5 interf NS3h 0.94 and HCV NS3h FP -2.
For COc1ccc(N(CC(=O)Nc2ccccc2Br)S(C)(=O)=O)cc1 the results were Cy5 interf NS3h 1.3* and HCV NS3h FP 18.
`Cc1ccc(S(=O)(=O)Nc2ccc(Oc3ccccc3)cc2)cc1[N+](=O)[O-]` gave Cy5 interf NS3h 0.94 and HCV NS3h FP 15.
For COC(=O)c1ccccc1NC(=O)COc1ccc(C)c(C)c1 the results were Cy5 interf NS3h 0.63* and HCV NS3h FP 6.
For COc1ccc(S(=O)(=O)N(CC(=O)Nc2ccc(Br)cc2)c2ccc(C)cc2)cc1OC the results were Cy5 interf NS3h 0.68* and HCV NS3h FP 17.
For CCN(CC)c1ccc(NC(=O)c2cc(I)ccc2Cl)cc1 the results were Cy5 interf NS3h 1 and HCV NS3h FP 11.
Screening O=C(NCCN1CCN(Cc2ccccc2Cl)CC1)C(=O)Nc1ccc(F)cc1 returned Cy5 interf NS3h 1 and HCV NS3h FP 5.
For CCc1ccc(S(=O)(=O)Nc2cc(Br)c(O)c3ccccc23)cc1 the results were Cy5 interf NS3h 0.98 and HCV NS3h FP 4.
Screening Cc1ccccc1/C=C1\SC(=S)N(C(C(=O)O)C(C)C)C1=O (stereo unspecified) returned Cy5 interf NS3h 1 and HCV NS3h FP 8.
For Cc1ccc(S(=O)(=O)Oc2ccccc2/C=C2/SC(=S)N(Cc3ccccc3)C2=O)cc1 the results were Cy5 interf NS3h 1 and HCV NS3h FP 4.
Screening Cc1ccc(C2C3=C(CC(C)(C)CC3=O)OC3=C2C(=O)CC(C)(C)C3)o1 returned Cy5 interf NS3h 0.67* and HCV NS3h FP 16.
Screening CC(C)(C)CC(C)(C)NC(=O)c1ccc2nccnc2c1 returned Cy5 interf NS3h 0.61* and HCV NS3h FP 4.
Screening Cc1ccc(OCCOc2ccc(Cl)cc2/C=c2\sc3nc4ccccc4n3c2=O)cc1 returned Cy5 interf NS3h 1 and HCV NS3h FP 1.
CC(O)c1ccc(NC(=O)c2cnn3c2NC(c2ccc(F)cc2)CC3C(F)(F)F)cc1 (stereo unspecified) was read as Cy5 interf NS3h 0.48* and HCV NS3h FP 24.
Screening CCc1ccc(OCc2nnc(NC(=O)Nc3ccc(Cl)c(Cl)c3)s2)cc1 returned Cy5 interf NS3h 1.1 and HCV NS3h FP 12.
`O=C(NCc1ccc2c(c1)OCO2)c1ccco1` gave Cy5 interf NS3h 0.74* and HCV NS3h FP 15.
Screening O=C(Oc1cccc(C(=S)N2CCOCC2)c1)c1ccc([N+](=O)[O-])cc1 returned Cy5 interf NS3h 0.66* and HCV NS3h FP 20.
Screening CCOC(=O)C(CCOc1cc(C)c(Cl)c(C)c1)C(=O)OCC returned Cy5 interf NS3h 0.86 and HCV NS3h FP 3.
Screening S=C(NNc1nc2ccccc2s1)NC1CCCCC1 returned Cy5 interf NS3h 0.74* and HCV NS3h FP 17.
For COc1cc(/C=C2/SC(=S)N(CCC(=O)Nc3ccc(C(C)=O)cc3)C2=O)cc(OC)c1OC the results were Cy5 interf NS3h 0.63* and HCV NS3h FP -28.
Screening CC(=O)c1ccc(NC(=NS(=O)(=O)c2ccccc2)c2ccccc2)cc1 returned Cy5 interf NS3h 0.93 and HCV NS3h FP 21.
COC(=O)c1ccc(/C=C2\C(=O)NC(=S)N(c3cccc(Br)c3)C2=O)cc1 was read as Cy5 interf NS3h 0.93 and HCV NS3h FP 9.
Screening COc1cc(C(=O)N2CCN(c3cccc(Cl)c3)CC2)c([N+](=O)[O-])cc1OC returned Cy5 interf NS3h 0.67* and HCV NS3h FP 19.
Screening CCC(=O)NC(c1ccccc1Cl)c1ccc2cccnc2c1O (stereo unspecified) returned Cy5 interf NS3h 1 and HCV NS3h FP 0.
`C(=N/n1cnnc1)/c1cc2ccccc2[nH]1` gave Cy5 interf NS3h 0.74* and HCV NS3h FP 23.
Screening CCOC(=O)c1ccc(N/C=C/C(=O)c2cccs2)cc1 returned Cy5 interf NS3h 1.1 and HCV NS3h FP 7.
Cc1ccc(S(=O)(=O)N2CCN(Cc3ccccc3[N+](=O)[O-])CC2)cc1 was read as Cy5 interf NS3h 0.97 and HCV NS3h FP 4.
Screening O=C1NC(=S)S/C1=C\c1ccc(C(=O)O)cc1 returned Cy5 interf NS3h 0.97 and HCV NS3h FP 14.
For CC(C)(C)NC(=O)c1nn2c(C(F)(F)F)cc(-c3ccccc3)nc2c1Br the results were Cy5 interf NS3h 0.64* and HCV NS3h FP 6.
For O=C(c1cc(Cl)ccc1Cl)N1CCOCC1 the results were Cy5 interf NS3h 1.1 and HCV NS3h FP 6.
